About 2,100 (91%) of roughly 2,300 compounds were called active. The set was probably picked from earlier hits. These entries were drawn from the full list. Measured potencies and affinities stand elsewhere. Values without a mark were called inactive.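 The calls were made as follows: active = compounds raising the signal whose fitted half-maximal concentration is at or below their top tested dose (cut at about 25 µM in these data); inconclusive = flat fit at 30 to 70% activity, or a poor fit; inactive = the rest.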
Assay: cytokine-free beta-cell viability effect – INS-1E rat cells, ATP luminescence, cherry pick, counter-screen for beta-cell apoptosis protection project, dose response (AID 463229);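 also: 0% = median of neutral control wells and 100% = median of positive control wells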
Details: INS-1E rat beta cells, no cytokines, CellTiter-Glo ATP, 48 h; series mostly up to 26 µM; activity change (ATP luminescence): at the top concentration

Row | SMILES | activity change (ATP luminescence)
1 | N#Cc1ccc(-c2csc(NNC(=O)c3ccccc3)n2)cc1 | 2.98%
2 | CCn1c(=O)c(C(=O)Nc2ccccn2)c(O)c2ccccc21 | -29.2%
3 | COc1ccc(CN2CCN(CCSc3ccc(C)cc3)CC2)c(OC)c1OC | 5.52%
4 | CCOC(=O)C1(Cc2cccc(Cl)c2)CCCN(C(=O)c2ccc(COC)s2)C1 (centres undefined) | -0.609%
5 | CN(C)CCCNc1cc(C(C)(C)C)nc2c(-c3ccccc3)cnn12 | 72.4%
6 | Cc1ccc2c(c1)Sc1c(ccc3ccccc13)N2 | -31%
7 | COc1ccc(C(=O)c2c(C)c3ccccc3n2CC(O)CNC(C)C)cc1 (centres undefined) | -0.686%
8 | COc1ccc(S(=O)(=O)Nc2ccc(O)c3ccccc23)cc1 | 148%
9 | CN(Cc1ccccc1)C(=O)c1nc2ccccn2c1CN1CCCC1c1nccs1 (centres undefined) | 0.597%
10 | CCn1c(=O)c([N+](=O)[O-])c(N2CCN(Cc3ccc4c(c3)OCO4)CC2)c2ccccc21 | -14.7%
11 | O=C(C(Sc1ccccc1)c1ccccc1)N1CCN(c2ccccc2F)CC1 (centres undefined) | -5.26%
12 | COc1ccc(N2CC(C(=O)N3CCN(c4ccccc4F)CC3)CC2=O)cc1 (centres undefined) | -80.3%
13 | Cc1occc1C(=O)N1CCCC(N2CCN(c3cccc(C(F)(F)F)c3)CC2)C1 (centres undefined) | -1.48%
14 | CC#CC[N+](C)(C)CCCCCCCC | 18.9%
15 | OCCN1CCN(C2Cc3cc(Cl)ccc3Sc3ccc(Cl)cc32)CC1 (centres undefined) (tested in a mixture with another compound) | -11% [at 12 µM]
16 | O=[N+]([O-])c1cccc(/C=N/n2cnnc2)c1 | 2.06%
17 | CC(C)NC(=S)NC(c1ccccc1)(c1ccccc1)c1ccccc1 | 78.9%
18 | CC1CCN(C(=O)CCNS(=O)(=O)c2ccc(Br)cc2)CC1 | -19%
19 | COc1ccc(Br)cc1CN(C)CC(=O)NCc1ccc(F)cc1 | -0.267%
20 | Cc1nn(-c2ccccc2)c(C)c1NC(=O)COc1ccc(Br)cc1Cl | -4.05%
21 | CCSC1=NCCN1C(=O)C(C)(C)Oc1ccc(Cl)cc1 | -6.11%
22 | Cc1cccc(C)c1NC(=O)CNC(=O)c1c(C)nn(C)c1Cl | -25.8%
23 | Cc1cccc(NC(=S)Nc2ccc3cn[nH]c3c2)c1 | 0.629%
24 | Cc1ccc(O)c(/C=N/NC(=O)c2[nH]ncc2Br)c1 | -11.4%
25 | NC(=S)N/N=C/c1c(O)ccc2ccccc12 | 4.57%
26 | COc1ccc(N(C)S(=O)(=O)c2cccc(C(=O)Nc3nc(C)c(C(C)=O)s3)c2)cc1 | -3.12%
27 | O=C(c1ccco1)c1coc2c1cc(O)c1ccccc12 | -3.38%

Row | SMILES | activity change (ATP luminescence)
28 | Cc1ccc2c(C)nc(Nc3nc(CSc4nc5ccccc5[nH]4)cc(=O)[nH]3)nc2c1 | 56.1%
29 | Cc1ccc(C(=O)N/C(=C\c2ccc(-c3ccccc3[N+](=O)[O-])o2)C(=O)NCCCN2CCOCC2)cc1 | -20.3%
30 | C=CCN1C(=O)N/C(=C/c2ccc(N3CCOCC3)o2)C1=O | -9.61%
31 | C[C@H](CO)N1C[C@H](C)[C@@H](CN(C)C(=O)NC2CCCCC2)Oc2c(NC(=O)Nc3ccc(C(F)(F)F)cc3)cccc2C1=O | 19.7%
32 | COc1ccc(S(=O)(=O)N2CCNCC2)cc1OC | -51.7%
33 | CCOC(=O)C(NCCc1ccc(F)cc1)(NC(=O)CC)C(F)(F)F (centres undefined) | 0.876%
34 | Cc1cc(C)cc(OCCCn2ccnc2)c1 | -28.9%
35 | O=c1[nH]c(NCCCO)nc2c1C1(CCCC1)Cc1ccccc1-2 | 3.07%
36 | Nc1ccc(Nc2ccc([N+](=O)[O-])cc2[N+](=O)[O-])cc1 | -11.2%
37 | COc1ccccc1NCC(=O)N/N=C/c1c(O)ccc2ccccc12 | 26.3%
38 | C/C(N)=C(/C#N)C(=O)COC(=O)c1cc(-c2ccc(C)cc2)nc2ccccc12 | 10.7%
39 | COc1ccc(C2=Nn3c(nnc3-c3ccccc3Cl)SC2)cc1OC1CCCC1 | -27.6%
40 | CCn1c(SCC(=O)Nc2ccc(OC)cc2)nc2nc3c(cc2c1=O)CCCC3 | -5.03%
41 | Cc1cccnc1CCNCc1c(C(=O)N2C[C@@H](C)O[C@@H](C)C2)nc2ccc(Cl)cn12 | -51.5%
42 | Cc1ccccc1Oc1nc(-c2ccccn2)nc2ccccc12 | -11.1%
43 | COc1cc2c(cc1OC)C(NC(=O)C(F)(F)F)CNC2=O (centres undefined) | 6%
44 | Cc1cccc(C2(c3cccc(C)c3)OC(=O)c3ccccc32)c1 | 70.2%
45 | O=C(CN1C(=O)c2ccccc2S1(=O)=O)c1ccc(F)cc1 | -12.8%
46 | O=c1c2c3c(sc2n(CCN2CCCCC2)c(=O)n1Cc1ccco1)CCCCC3 | 6.86%
47 | CCCCn1cnc2c(c(-c3ccccc3)c(-c3ccccc3)n2Cc2ccco2)c1=N | -3.17%
48 | Cc1cc(C(=O)c2ccc3ccccc3c2)c(C)o1 | -10.2%
49 | C=CCc1c(C)nc(C)nc1N/N=C/c1ccc(N(C)C)cc1 | -12.8%
50 | Cc1cc(N2CCOCC2)nc(N)n1 | -46.7%
51 | COc1ccccc1NCC(=O)N1CCN(S(=O)(=O)c2ccccc2)CC1 | 4.48%
52 | Cc1ccc(NC(=O)C(C)Sc2nnc(C)n2C2CC2)cc1S(=O)(=O)N1CCOCC1 (centres undefined) | -21.9%
53 | CNc1nc(N)c([N+](=O)[O-])c(Nc2cccc(F)c2)n1 | -4.52%
54 | Cc1cccc(CNc2ccc(S(=O)(=O)N3CCCCC3)cc2)c1 | 8.31%
